Results as given in the supplement of paper PMC10849652.
The full data set covers some 7,900 targets. This sample favours those with a hit. About 0.6% of all pairs of compound and target were hits.

How the values were obtained:
Experiment in all cases: log2 fold change, soluble protein after heating vs DMSO (PISA); higher = thermal stabilisation; K562 cells, 10 uM, 30 min; active = over 0.2 and 3.5 SD of the protein, either way, in both replicates (recomputed)
[1] = compound: C1=CC=C(C=C1)[C@H](COC2=CC3=C(C=C2)NC(=O)N3)NC(=O)C4=CC=CN(C4=O)CC5=CC(=C(C=C5)F)F
Outline: (§1)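 K562 cells (2×10^6 cells/mL) were treated with 10 μM compound for 30 min, and aliquots were heated for 3 min over 48°C-58°C. Pooled aliquots were extracted in PBS with 0.5% NP-40 at 4°C, and the supernatant after 21,000xg for 90 min was measured by TMTpro 16plex LC-MS/MS with channel sums equalised. Reported thermal stability, relative to control samples and from duplicates, is a log2 fold change.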

[2] = compound: CC1=C(SC2=C1C(=N[C@H](C3=NN=C(N32)C)CC(=O)N)C4=CC=C(C=C4)Cl)C
Outline: as §1

[3] = compound: CC1=C2C(=CC=C1)N=C(N(C2=O)C3=CC=CC=C3C)CN4C=NC5=C(N=CN=C54)N
Outline: as §1

[4] = compound: Cc1sc2c(c1C)C(c1ccc(Cl)cc1)=N[C@@H](CC(=O)OC(C)(C)C)c1nnc(C)n1-2
Outline: as §1

[5] = compound: c1ccc([C@@H]2C[C@H]2NC2CCNCC2)cc1
Outline: as §1

Measured: log2 fold change

NUP98 (UniProt P52948)
inactive: [1] -0.041 | [2] 0.032 | [3] 0.071 | [4] -0.005 | [5] -0.011

NBN (UniProt O60934)
inactive: [1] 0.002 | [2] 0.032 | [3] 0.036 | [4] -0.004 | [5] -0.001

NOS1AP (UniProt O75052)
inactive: [1] -0.109 | [2] 0.025 | [3] 0.362 | [4] -0.141 | [5] -0.178

NDUFB8 (UniProt O95169)
Sequence of UniProt O95169 (O95169 whole entry, looked up): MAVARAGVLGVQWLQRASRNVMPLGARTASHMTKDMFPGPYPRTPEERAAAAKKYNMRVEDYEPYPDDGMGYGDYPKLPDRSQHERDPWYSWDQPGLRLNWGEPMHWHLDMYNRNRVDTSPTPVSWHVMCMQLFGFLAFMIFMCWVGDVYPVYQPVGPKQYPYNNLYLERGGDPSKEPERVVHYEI
inactive: [1] 0.049 | [2] 0.045 | [3] 0.02 | [4] -0.002 | [5] 0.089

MITD1 (UniProt Q8WV92)
Sequence of UniProt Q8WV92 (Q8WV92 whole entry, looked up): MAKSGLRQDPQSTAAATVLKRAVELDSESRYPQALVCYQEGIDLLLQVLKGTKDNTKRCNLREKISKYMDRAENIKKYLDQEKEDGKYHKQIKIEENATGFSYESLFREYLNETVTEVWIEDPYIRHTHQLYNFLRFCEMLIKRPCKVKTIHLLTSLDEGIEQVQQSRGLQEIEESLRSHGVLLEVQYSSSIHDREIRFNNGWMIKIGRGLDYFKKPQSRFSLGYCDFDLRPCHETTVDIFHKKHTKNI
inactive: [1] -0.058 | [2] 0.022 | [3] -0.326 | [4] 0.045 | [5] 0.06

NHLRC2 (UniProt Q8NBF2)
Sequence of UniProt Q8NBF2 (Q8NBF2 whole entry, looked up): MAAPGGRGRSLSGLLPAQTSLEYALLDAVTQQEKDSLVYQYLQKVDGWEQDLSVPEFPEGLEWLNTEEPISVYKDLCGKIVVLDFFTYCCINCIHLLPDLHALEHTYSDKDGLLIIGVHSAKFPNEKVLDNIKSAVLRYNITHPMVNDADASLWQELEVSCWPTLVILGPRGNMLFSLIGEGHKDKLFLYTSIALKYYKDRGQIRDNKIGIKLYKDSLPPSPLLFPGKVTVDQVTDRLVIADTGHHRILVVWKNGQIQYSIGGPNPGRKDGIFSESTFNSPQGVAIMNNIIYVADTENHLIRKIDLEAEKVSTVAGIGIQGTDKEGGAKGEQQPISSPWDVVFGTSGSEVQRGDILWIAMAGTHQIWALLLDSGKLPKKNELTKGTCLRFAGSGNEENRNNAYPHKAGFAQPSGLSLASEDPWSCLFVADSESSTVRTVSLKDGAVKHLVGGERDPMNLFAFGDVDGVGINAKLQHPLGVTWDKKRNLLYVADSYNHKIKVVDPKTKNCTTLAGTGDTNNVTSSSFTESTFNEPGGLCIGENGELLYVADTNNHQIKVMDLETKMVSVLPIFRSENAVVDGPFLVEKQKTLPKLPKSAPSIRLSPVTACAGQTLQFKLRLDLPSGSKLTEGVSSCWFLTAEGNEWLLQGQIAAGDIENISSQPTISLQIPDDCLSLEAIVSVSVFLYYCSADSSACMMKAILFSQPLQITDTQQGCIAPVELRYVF
inactive: [1] -0.027 | [2] 0.038 | [3] 0.127 | [4] 0.009 | [5] 0.024

MRPS21 (UniProt P82921)
inactive: [1] -0.238 | [2] 0.032 | [3] 0.013 | [4] 0.116 | [5] -0.016

NCOR1 (UniProt O75376)
inactive: [1] -0.102 | [2] 0.06 | [3] 0.002 | [4] 0.016 | [5] -0.111

NMD3 (UniProt Q96D46)
Sequence of UniProt Q96D46 (Q96D46 whole entry, looked up): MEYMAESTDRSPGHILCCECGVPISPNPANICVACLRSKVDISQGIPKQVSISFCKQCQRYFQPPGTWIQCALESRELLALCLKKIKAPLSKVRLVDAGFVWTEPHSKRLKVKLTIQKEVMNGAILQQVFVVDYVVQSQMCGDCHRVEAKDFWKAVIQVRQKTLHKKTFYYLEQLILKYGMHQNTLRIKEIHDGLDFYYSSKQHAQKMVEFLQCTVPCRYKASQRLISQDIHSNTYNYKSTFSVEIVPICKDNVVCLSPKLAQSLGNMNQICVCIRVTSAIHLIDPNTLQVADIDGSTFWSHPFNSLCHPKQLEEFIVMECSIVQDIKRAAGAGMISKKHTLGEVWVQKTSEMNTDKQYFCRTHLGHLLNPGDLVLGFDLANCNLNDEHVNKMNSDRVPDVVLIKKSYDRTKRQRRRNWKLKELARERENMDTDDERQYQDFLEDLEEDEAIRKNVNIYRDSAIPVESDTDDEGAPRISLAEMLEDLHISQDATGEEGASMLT
inactive: [1] -0.046 | [2] 0.049 | [3] 0.01 | [4] -0.02 | [5] -0.11

NUDT1 (UniProt P36639)
inactive: [1] 0.556 | [2] -0.043 | [3] 0.048 | [4] -0.137 | [5] 0.038

NFX1 (UniProt Q12986)
inactive: [1] -0.011 | [2] -0.161 | [3] -0.068 | [4] 0.115 | [5] -0.163

OAT (UniProt P04181)
Sequence of UniProt P04181 (P04181 whole entry, looked up): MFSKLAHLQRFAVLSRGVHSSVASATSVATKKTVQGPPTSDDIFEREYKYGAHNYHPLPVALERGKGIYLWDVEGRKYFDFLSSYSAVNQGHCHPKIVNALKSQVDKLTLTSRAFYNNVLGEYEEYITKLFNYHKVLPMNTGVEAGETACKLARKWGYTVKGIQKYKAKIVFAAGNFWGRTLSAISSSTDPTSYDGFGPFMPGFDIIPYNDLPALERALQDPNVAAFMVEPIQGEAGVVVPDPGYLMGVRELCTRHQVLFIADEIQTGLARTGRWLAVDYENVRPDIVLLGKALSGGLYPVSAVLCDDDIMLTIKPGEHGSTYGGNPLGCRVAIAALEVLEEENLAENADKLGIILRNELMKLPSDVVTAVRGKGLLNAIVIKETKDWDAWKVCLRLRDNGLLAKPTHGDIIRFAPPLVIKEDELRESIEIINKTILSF
inactive: [1] -0.019 | [2] 0.083 | [3] 0.05 | [4] -0.024 | [5] -0.045

OGFOD2 (UniProt Q6N063)
Sequence of UniProt Q6N063 (Q6N063 whole entry, looked up): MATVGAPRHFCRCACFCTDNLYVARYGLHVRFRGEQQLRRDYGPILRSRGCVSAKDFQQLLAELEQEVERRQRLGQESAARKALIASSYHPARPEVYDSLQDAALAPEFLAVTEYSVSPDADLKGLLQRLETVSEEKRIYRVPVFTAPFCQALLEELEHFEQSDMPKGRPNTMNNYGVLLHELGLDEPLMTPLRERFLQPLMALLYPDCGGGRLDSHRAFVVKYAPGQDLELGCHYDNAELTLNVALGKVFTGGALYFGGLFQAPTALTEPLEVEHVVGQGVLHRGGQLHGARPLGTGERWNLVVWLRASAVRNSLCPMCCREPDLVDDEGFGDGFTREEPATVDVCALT
inactive: [1] 0.124 | [2] 0.097 | [3] 0.024 | [4] 0.091 | [5] 0.053

MORF4L2 (UniProt Q15014)
Sequence of UniProt Q15014 (Q15014 whole entry, looked up): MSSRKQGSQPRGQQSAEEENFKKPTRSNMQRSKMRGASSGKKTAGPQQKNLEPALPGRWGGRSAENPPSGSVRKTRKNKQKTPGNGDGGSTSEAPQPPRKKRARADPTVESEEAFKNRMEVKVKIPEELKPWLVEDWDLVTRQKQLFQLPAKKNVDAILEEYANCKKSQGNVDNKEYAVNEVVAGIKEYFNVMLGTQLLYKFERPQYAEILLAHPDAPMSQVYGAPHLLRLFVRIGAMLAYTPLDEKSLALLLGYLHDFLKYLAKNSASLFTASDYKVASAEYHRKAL
inactive: [1] 0.089 | [2] 0.001 | [3] -0.002 | [4] 0.028 | [5] 0.091

NCL (UniProt P19338)
inactive: [1] 0.158 | [2] -0.365 | [3] -0.299 | [4] 0.227 | [5] 0

MINK1 (UniProt Q8N4C8)
inactive: [1] -0.036 | [2] 0.024 | [3] -0.01 | [4] 0.037 | [5] 0.005

NFATC2IP (UniProt Q8NCF5)
inactive: [1] -0.051 | [2] 0.18 | [3] 0.039 | [4] -0.088 | [5] 0.156

MRPS12 (UniProt O15235)
inactive: [1] 0.019 | [2] -0.121 | [3] -0.176 | [4] 0.093 | [5] 0.061

NPC1 (UniProt O15118)
Sequence of UniProt O15118 (O15118 whole entry, looked up): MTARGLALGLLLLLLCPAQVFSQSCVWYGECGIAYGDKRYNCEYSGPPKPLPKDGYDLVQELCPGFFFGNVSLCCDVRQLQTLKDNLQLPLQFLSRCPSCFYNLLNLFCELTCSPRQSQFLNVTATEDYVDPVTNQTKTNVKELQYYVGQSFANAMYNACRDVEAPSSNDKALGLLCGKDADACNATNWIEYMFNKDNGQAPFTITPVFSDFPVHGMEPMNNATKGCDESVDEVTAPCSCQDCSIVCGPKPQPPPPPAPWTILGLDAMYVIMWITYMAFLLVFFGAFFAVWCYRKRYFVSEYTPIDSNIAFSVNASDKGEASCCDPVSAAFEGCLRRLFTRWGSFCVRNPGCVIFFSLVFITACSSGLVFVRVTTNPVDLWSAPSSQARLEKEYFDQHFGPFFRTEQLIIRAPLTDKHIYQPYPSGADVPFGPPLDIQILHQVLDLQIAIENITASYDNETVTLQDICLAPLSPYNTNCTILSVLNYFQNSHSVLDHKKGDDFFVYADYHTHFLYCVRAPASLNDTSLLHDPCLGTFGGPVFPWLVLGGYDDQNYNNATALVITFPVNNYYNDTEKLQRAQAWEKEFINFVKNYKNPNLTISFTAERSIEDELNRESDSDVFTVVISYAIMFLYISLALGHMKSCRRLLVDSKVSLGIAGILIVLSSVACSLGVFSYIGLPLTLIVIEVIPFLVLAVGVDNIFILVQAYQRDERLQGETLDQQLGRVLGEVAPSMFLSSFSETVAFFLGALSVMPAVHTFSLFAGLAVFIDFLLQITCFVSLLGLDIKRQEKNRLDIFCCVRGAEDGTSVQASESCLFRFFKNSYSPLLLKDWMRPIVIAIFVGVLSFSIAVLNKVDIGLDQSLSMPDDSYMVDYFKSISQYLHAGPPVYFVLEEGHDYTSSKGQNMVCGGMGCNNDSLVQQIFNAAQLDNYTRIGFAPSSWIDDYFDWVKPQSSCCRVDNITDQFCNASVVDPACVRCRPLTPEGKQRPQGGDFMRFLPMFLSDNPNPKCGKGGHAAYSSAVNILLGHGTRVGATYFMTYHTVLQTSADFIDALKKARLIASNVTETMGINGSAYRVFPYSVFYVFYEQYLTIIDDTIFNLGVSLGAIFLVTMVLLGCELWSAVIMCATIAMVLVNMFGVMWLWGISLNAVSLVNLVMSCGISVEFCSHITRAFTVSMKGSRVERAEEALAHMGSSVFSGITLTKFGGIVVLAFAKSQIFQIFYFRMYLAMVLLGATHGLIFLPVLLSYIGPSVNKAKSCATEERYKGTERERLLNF
inactive: [1] -0.034 | [2] -0.038 | [3] -0.017 | [4] 0.009 | [5] 0.049

MRPS35 (UniProt P82673)
inactive: [1] -0.011 | [2] -0.03 | [3] -0.033 | [4] 0.143 | [5] -0.004

NISCH (UniProt Q9Y2I1)
inactive: [1] 0.044 | [2] -0.02 | [3] 0.036 | [4] 0.044 | [5] -0.044

NDUFA9 (UniProt Q16795)
Sequence of UniProt Q16795 (Q16795 whole entry, looked up): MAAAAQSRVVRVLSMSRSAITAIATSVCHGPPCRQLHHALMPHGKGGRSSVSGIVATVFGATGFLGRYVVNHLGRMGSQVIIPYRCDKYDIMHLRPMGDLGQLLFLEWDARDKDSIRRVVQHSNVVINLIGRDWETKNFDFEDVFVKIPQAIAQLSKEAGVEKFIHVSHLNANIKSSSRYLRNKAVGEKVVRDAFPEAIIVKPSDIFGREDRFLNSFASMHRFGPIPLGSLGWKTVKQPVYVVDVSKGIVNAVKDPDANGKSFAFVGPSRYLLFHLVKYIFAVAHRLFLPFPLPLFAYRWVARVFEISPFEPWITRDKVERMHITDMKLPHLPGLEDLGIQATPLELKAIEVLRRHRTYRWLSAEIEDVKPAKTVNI
inactive: [1] -0.005 | [2] 0.075 | [3] 0.078 | [4] -0.014 | [5] -0.054

NCK1 (UniProt P16333)
inactive: [1] -0.077 | [2] 0.025 | [3] 0.168 | [4] 0.044 | [5] -0.085

NACC1 (UniProt Q96RE7)
inactive: [1] -0.029 | [2] 0.039 | [3] 0.092 | [4] -0.037 | [5] -0.015

MNAT1 (UniProt P51948)
Sequence of UniProt P51948 (P51948 whole entry, looked up): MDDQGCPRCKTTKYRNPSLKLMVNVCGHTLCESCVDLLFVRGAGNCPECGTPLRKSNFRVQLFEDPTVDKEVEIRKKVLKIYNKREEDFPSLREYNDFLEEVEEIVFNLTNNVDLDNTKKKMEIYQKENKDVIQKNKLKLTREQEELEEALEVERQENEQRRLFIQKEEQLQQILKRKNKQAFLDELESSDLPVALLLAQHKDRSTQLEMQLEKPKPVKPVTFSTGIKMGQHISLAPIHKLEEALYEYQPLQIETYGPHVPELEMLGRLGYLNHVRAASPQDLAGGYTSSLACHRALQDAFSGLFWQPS
inactive: [1] 0.011 | [2] 0.088 | [3] 0.005 | [4] 0.033 | [5] 0.068
